# HEK cytotox: cytotoxic compounds in HEK 293 cells | HEK 293 viability, ATP luminescence (CellTiter-Glo), 48-72 h | Potency, µM (highest dose often 115 µM), for inactives: at the highest dose activity change, negative = cytotoxicity, hits mostly inhibitors | 94,000 tested, 6.6% active | AID 1345083; further: on the % scale 0 is the no-effect control and ±100 the full control effect; nearly all actives have a fitted effect of over 60% in size
#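 Luminescence from cellular ATP, measured with CellTiter-Glo, indicates HEK 293 viability. Cells plated at 250 cells/well are treated with compound for 48 or 72 hr at 37 degree Celsius before reagent addition.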
# FLuc inh-1: blocks purified firefly luciferase enzyme activity; P08659; purified P. pyralis luciferase, luminescence, biochemical; Potency, µM (highest dose often 115 µM), actives largely listed as inhibitors; 76,000 tested, 2.5% active; further: on the % scale 0 is the no-effect control and ±100 the full control effect; nearly all actives have a fitted effect of over 65% in size
#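 Luminescence read by CCD imaging after purified firefly luciferase (10nM final) was added to substrate buffer holding 10uM D-luciferin and 10uM ATP, pH 7.5, pre-dosed with compound.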
# 3T3 cytotox: kills NIH 3T3 cells. NIH 3T3 viability, CellTiter-Glo ATP luminescence, 48-72 h. Potency, µM (series often up to 96.7 µM), without a hit: at the highest dose activity change, negative = cytotoxicity, actives largely listed as inhibitors. 94,000 tested, 4.3% active; further: on the % scale 0 is the no-effect control and ±100 the full control effect; nearly all actives have a fitted effect of over 55% in size
#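 Mouse fibroblast NIH 3T3 cells, 400 per well, received compound via pintool and were incubated for 48 or 72 hr prior to CellTiter-Glo ATP luminescence measurement.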
# SNCA expr inhib: reduces expression of the alpha-synuclein gene. HEK-293 SNCA-luciferase knock-in, luminescence, 24 h. Potency, µM (highest dose often 57.2 µM), without a hit: at the top dose activity change, negative = inhibition, most hits filed as inhibitors. 140,000 tested, 0.17% active. AID 1671194;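 further: plate controls were DMSO cells for no effect and cell-free wells for full effect; nearly all actives have a fitted effect of over 45% in size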
# hNpr1 antagonist: antagonists of human natriuretic peptide receptor Npr1 | P16066 | HEK293 hNpr1 GloSensor cGMP, ANP-stimulated luminescence | Potency, µM (top dose mostly 46.3 µM), inactives show at the top dose activity change, negative = inhibition, hits mostly inhibitors | 76,000 tested, 1.6% active; calls by dose curve; further: on the % scale 0 is the no-effect control and ±100 the full control effect; nearly all actives have a fitted effect of over 60% in size
# Target sequence (P16066 whole entry, looked up): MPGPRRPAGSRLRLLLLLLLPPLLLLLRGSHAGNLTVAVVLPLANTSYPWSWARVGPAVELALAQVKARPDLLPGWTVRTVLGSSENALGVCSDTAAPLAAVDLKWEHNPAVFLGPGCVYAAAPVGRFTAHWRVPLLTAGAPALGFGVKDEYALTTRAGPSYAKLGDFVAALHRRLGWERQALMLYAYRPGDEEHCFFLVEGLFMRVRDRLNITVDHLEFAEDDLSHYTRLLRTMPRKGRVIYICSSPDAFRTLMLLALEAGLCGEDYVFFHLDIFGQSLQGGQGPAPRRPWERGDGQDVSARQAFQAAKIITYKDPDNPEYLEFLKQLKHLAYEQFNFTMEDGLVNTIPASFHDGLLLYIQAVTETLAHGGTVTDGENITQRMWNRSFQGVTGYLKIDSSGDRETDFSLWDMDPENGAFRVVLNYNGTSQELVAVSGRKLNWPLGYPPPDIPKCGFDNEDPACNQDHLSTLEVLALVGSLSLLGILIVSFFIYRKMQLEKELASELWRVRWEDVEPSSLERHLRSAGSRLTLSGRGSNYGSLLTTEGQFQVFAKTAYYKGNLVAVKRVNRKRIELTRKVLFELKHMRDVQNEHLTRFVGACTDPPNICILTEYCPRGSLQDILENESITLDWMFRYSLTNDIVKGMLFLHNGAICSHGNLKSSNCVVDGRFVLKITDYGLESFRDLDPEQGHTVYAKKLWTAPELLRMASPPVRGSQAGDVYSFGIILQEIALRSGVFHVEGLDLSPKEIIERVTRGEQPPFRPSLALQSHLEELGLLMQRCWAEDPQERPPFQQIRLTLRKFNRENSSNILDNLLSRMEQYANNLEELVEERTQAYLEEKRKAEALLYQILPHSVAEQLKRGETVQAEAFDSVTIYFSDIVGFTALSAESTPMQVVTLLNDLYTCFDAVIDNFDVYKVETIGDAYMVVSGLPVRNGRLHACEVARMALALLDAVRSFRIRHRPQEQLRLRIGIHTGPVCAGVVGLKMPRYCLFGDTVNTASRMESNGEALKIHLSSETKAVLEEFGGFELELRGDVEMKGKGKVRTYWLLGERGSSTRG
#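 HEK293 cells stably expressing human Npr1 and cGMP GloSensor pGS-40F, loaded 2 h with 2% GloSensor reagent, given compound 30 min at room temperature. Luminescence read before and 20 min after 0.1 nM hNppA.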
# SNCA viab count: reduces viability of HEK-293 SNCA reporter cells; HEK-293-SNCA-luc viability, GF-AFC fluorescence, 24 h; Potency, µM (highest dose often 57.1 µM), inactives show at the top dose activity change, negative = cytotoxicity, usual class: cytotoxic; 150,000 tested, 0.12% active;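 further: 0% = DMSO-treated cells and -100% = medium-only wells without cells; nearly all actives have a fitted effect of over 30% in size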
#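 Cytotoxicity counterscreen: after 24 h compound treatment of genome-edited SNCA-luciferase HEK-293 cells, live-cell protease substrate GF-AFC read by fluorescence after 30 min; activity scaled between DMSO (0%) and medium-only (-100%), curves Hill-fitted.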
# FLuc SDR no ATP: firefly luciferase binding stabilization, ATP absent; shares compounds with FLuc inh-1; Purified FLuc-C-HiBiT, Nano-Glo HiBiT luminescence, no ATP; Potency, µM (doses to about 32.7 µM), for the others: at the highest dose activation (signal gain), actives largely listed as activators; 1,300 tested, 7.8% active; further: nearly all actives have a fitted effect of over 55% in size
# FLuc SDR ATP: firefly luciferase binding stabilization, ATP added. 1,300 tested, 8.7% active. Potency, µM (top dose mostly 32.7 µM), for the others: at the highest dose activation (gain of signal), hits mostly activators. shares compounds with FLuc inh-1. purified FLuc-C-HiBiT + ATP, HiBiT complementation luminescence;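 further: signal reports ligand binding via conformational change of the enzyme rather than luciferase catalysis; % of control where 0% means no effect; nearly all actives have a fitted effect of over 55% in size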
# FLuc inh-2: firefly luciferase enzyme inhibition | shares compounds with FLuc inh-1 | purified FLuc-C-HiBiT enzyme, luciferin luminescence | Potency, µM (titrated, usually from 32.7 µM), without a hit: at the highest dose activity change, negative = inhibition, actives largely listed as inhibitors | 1,300 tested, 42% active; further: on the % scale 0 is the no-effect control and ±100 the full control effect; nearly all actives have a fitted effect of over 70% in size
# * marks the source's active call; other numbers are inactive results; i = inactive; ? = inconclusive; · = no result given; ! = not confirmed by another sample; [ ] = another dose, or the depositor's remark. Only some compounds are listed: those with a hit (about 7.4% of all), similar ones and a draw of the others. Unless noted, the call rests on the fitted dose curve; in most records, active means well fitted curve in the direction sought with a large enough effect; inconclusive means small, poorly fitted or top-dose-only effect, or another doubt; inactive means no such curve, though single readings can be large; an effect the other way counts as inactive or inconclusive. Potency means the concentration at half of the fitted maximal effect.
SMILES,HEK cytotox,FLuc inh-1,3T3 cytotox,SNCA expr inhib,hNpr1 antagonist,SNCA viab count,FLuc SDR no ATP,FLuc SDR ATP,FLuc inh-2
C=C1[C@H](CO)[C@@H](O)C[C@@H]1n1cnc2c(=O)[nH]c(N)nc21,·,·,·,·,·,7%,13%,10%,6%
O=C(c1cccnc1)N1CCCN(c2ccc3nnc(-c4ccccc4)n3n2)CC1,-24%,·,-27%,·,·,·,·,·,·
CN1CCC2(C1)CN(CC1CCOCC1)c1ccc(C(=O)NCc3ccccc3)cc12 (stereo not given),?,i,?,-11%[87.6 µM],3%[70.6 µM],3%[87.6 µM],·,·,·
COc1ccccc1-n1c(=O)c(C(=O)N2CCN(C(=O)c3ccc(F)cc3)CC2)nc2cccnc21,-9%,·,-15%,11%,·,-8%,·,·,·
O=C(C1CCCN([S+](=O)([O-])c2cccc(C(F)(F)F)c2)C1)N1CCC(N2CCOCC2=O)CC1 (stereo not given),?,·,?,-6%,·,-15%,·,·,·
COc1cccc(-c2cccc(C(=O)N3CCCC3C(=O)NCc3cccc(F)c3)c2)c1 (stereo not given),?,·,?,3%,·,-13%[12.5 µM],·,·,·
CCOCCNC(=O)c1cc(-c2ccccc2C(F)(F)F)nc2c1cnn2C,?,·,-28%,·,·,·,·,·,·
CCN1CCC(N2CCC3(CC2)CC(C(=O)N2CCOCC2)N(C)C3)CC1 (stereo not given),-3%,·,-12%,-2%,·,7%,·,·,·
c1ccc(-c2cnc([C@@H]3COCCN3Cc3ccncc3)[nH]2)cc1,i,i,-3%[138 µM],-23%[87.6 µM],6%[70.6 µM],-7%[87.6 µM],·,·,·
Cc1nn(-c2ccc(C(C)(C)C)cc2)c(C)c1[C@@H]1C=C[C@@H](NC(=O)COCC(=O)O)C1,3%[172 µM],22µM*,?,17%[87.6 µM],-2%[70.6 µM],-3%[87.6 µM],28%[49.3 µM],18%[49.3 µM],?
COc1ccc(-c2cc(N3CCCC(NC(=O)c4cccc(OC)c4OC)C3)n[nH]2)cc1 (stereo not given),?,?,?,35%,-11%,-12%,·,·,·
Cc1cn2c(=O)cc(COC(=O)c3ccccc3F)nc2s1,·,·,·,51%,·,5%,12%,?,?
CCOC(=O)c1cccc(Nc2nc(-c3ccccc3)no2)c1,28µM*,1.8µM*,-27%,131%,-30%,-9%,14%,?,?
C=CCn1cc2c3c(cccc31)[C@H](CC(C)C)N[C@H](C(=O)NCc1ccc(F)cc1)C2,?,i,?,?,-19%[70.6 µM],-7%[87.6 µM],·,·,·
COc1ccc(-c2nc3ncccc3[nH]2)cc1,79µM*,13µM*,79µM*!,-26%[87.6 µM],-17%[70.6 µM],-17%[87.6 µM],?,?,16µM*
O=[S+]([O-])(NC1CCCN(Cc2ccc(-c3cncnc3)cc2)C1)c1cccs1 (stereo not given),?,·,?,-7%,·,6%[12.5 µM],·,·,·
Cc1ccc(C2Cn3cnc(C(=O)N4CCC(C(=O)NC(C)c5ccccc5)CC4)c3CO2)cc1 (stereo not given),-9%,28µM*,-3%,71%,5%,-5%,·,·,·
O=C(Nc1cccc(-c2nc3ccccc3s2)c1)c1cc2ccccc2oc1=O,·,·,·,·,·,·,14%,10%,-9%
COc1cccc2cc(C(=O)Nc3ccc(C)cc3)c(=O)oc12,·,·,·,143%,·,21%,28%,20%,?
N[C@@H]1CC[C@H](C(=O)NCc2csc(N3CCCC3)n2)C1,?,i,?,4%,1%,-7%,·,·,·
COc1ccc(Nc2cc(C(=O)NC3CCC(C)CC3)c3ccccc3n2)cc1OC (stereo not given),·,·,·,166%,·,-14%,21%,13%,-4%

# Bioassay records deposited in PubChem by National Center for Advancing Translational Sciences (NCATS).
